The values that follow come from PubChem BioAssay (NCATS).

Test [1] is described as follows: Cell Viability - BJ (AID 421; calls by dose curve;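 also: potency is read from the fitted curve at half-maximal effect; cells exposed to compound for 40 hours at 37 °C before readout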). Conditions: BJ fibroblast viability, qHTS. A digest of the protocol:
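Cytotoxicity in human BJ foreskin fibroblasts is scored as loss of cellular ATP after a 40-hour exposure, measured by luciferase luminescence. Controls are DMSO and 100 uM tamoxifen.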
On the technique in general: In qHTS, concentration-response curves come from the screen itself.

Test [2] is described as follows: Cell Viability - Jurkat (AID 426;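 active = dose-dependent loss of cell ATP signal giving a full or clear fitted curve, ranked by lower potency value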;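 also: potency is read from the fitted curve at half-maximal effect; cells exposed to compound for 40 hours at 37 °C before ATP read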). Conditions: qHTS. A digest of the protocol: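 Cytotoxicity was scored as loss of cellular ATP, measured by luciferase-based luminescence, in Jurkat clone E6-1 cells after 40 h compound treatment; tamoxifen and doxorubicin served as positive controls.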
The nature of test [3]: Cell Viability - Hek293 (AID 427;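 active = compounds whose dose-response curve shows a full or clear partial loss of cell viability, called from curve shape rather than a numeric limit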;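 also: potency is read from the fitted curve at half-maximal effect; cells exposed to compound for 40 hours at 37 °C before reading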). Particulars: qHTS. A digest of the protocol: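 qHTS, human embryonic kidney (adenovirus-transformed) cells; 40 hr cpd, 37 °C; CellTiter-Glo ATP luminescence. Norm: DMSO = 0, 100 uM tamoxifen = 100% inhibition. Hill-fit AC50.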
Test [4] is described as follows: Cell Viability - HepG2 (AID 433; calls by dose curve; also: potency is read from the fitted curve at half-maximal effect). Conditions: qHTS. The method, boiled down:
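Cytotoxicity is scored as loss of intracellular ATP in HepG2 cells exposed to compounds for 40 h. Concentration-response curves, normalized to DMSO and 100 uM tamoxifen, give AC50 values.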

A short description of test [5]: Cell Viability - MRC5 (AID 434; calls by dose curve;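 also: potency is read from the fitted curve at half-maximal effect; cells exposed to compound for 40 hours at 37 °C; potency reflects cytotoxicity seen as loss of intracellular ATP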). Conditions: MRC5 lung fibroblast viability, qHTS. The method, boiled down: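 Decrease in intracellular ATP, quantified by luciferase light output, reflects compound toxicity toward MRC5 cells exposed for 40 hr in complete culture medium. Concentration-response curves, scaled between DMSO and 100 uM tamoxifen, gave AC50 values.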
Test [6] can be described thus: Cell Viability - SK-N-SH (AID 435; calls by dose curve;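 also: potency is read from the fitted curve at half-maximal effect; compound exposure lasted 40 h at 37 °C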). Particulars: SK-N-SH neuroblastoma cell viability qHTS. The method, boiled down: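 Cells seeded at 1500 per well and incubated 5 hr at 37 °C. Compound added, then 40 hr at 37 °C. CellTiter-Glo added, 20 min at room temperature, luminescence read.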
Test [7] can be described thus: Cell Viability - NIH 3T3 (AID 541). Also: nearly all actives have a fitted effect of over 25% in size. Also: potency is read from the fitted curve at half-maximal effect.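 As to activity change, negative = cytotoxicity: plate controls were DMSO alone for no effect and tamoxifen positive control for full effect.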 Conditions: NIH 3T3 cell viability, qHTS; activity change, negative = cytotoxicity: at 92.2 µM (top of the series). A digest of the protocol: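 In this cytotoxicity screen, acute toxicity is scored as an ATP drop measured by CellTiter-Glo in NIH 3T3 fibroblasts following a 40 hr, 37 °C incubation with compound.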
Test [8] in a line: Cell Viability - H-4-II-E (AID 543). Also: nearly all actives have a fitted effect of over 35% in size. Also: potency is read from the fitted curve at half-maximal effect. Conditions: H-4-II-E rat hepatoma viability; series mostly up to 92.2 µM. The method, boiled down: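 AC50 from Hill-modelled qHTS concentration-response curves. H-4-II-E rat hepatoma cells in complete medium, 40 hr exposure at 37 °C, viability by CellTiter-Glo ATP luminescence.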
Test [9] can be described thus: Cell Viability - Mesenchymal (AID 546).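 Also: cells exposed to compound for 40 hours before reading.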 Conditions: mesenchymal cells viability, qHTS; activity change, negative = cytotoxicity: at 91.7 µM (top of the series). A digest of the protocol: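 In this qHTS cytotoxicity format, glomerulus-derived human mesenchymal kidney cells received compound for 40 hr, then luciferase-based ATP quantitation. Concentration-response data were fitted with the Hill equation.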

Test [10] in a line: Cellular Toxicity (caspase-3) HepG2 (AID 654).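 Also: cells exposed to compound for 16 hours before reading; 0% = DMSO alone and 100% = caspase signal from 100 µM tamoxifen.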 Conditions: HepG2 caspase-3 activation, luminescence, 0% = DMSO only, 100% = tamoxifen; series mostly up to 92.2 µM. A digest of the protocol: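 Concentration-response AC50 values reflect caspase-3/7 induction in HepG2 cells after 16 hours of compound exposure, quantified by luminescence from liberated aminoluciferin and referenced to 100 uM tamoxifen as full stimulation.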

A short description of test [11]: Cellular Toxicity (caspase-3) HUV-EC-C (AID 656). Conditions: HUV-EC-C cells, caspase-3 activation (apoptosis), vehicle = 0, 100 µM tamoxifen = 100%; series mostly up to 92.2 µM. A digest of the protocol: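 Read-out: luminescence proportional to caspase 3/7 activity, measured 20 min after adding Caspase-Glo 3/7 reagent. Cells (HUV-EC-C) had received compound for 16 hr at 37°C. Increases relative to DMSO and 100 uM tamoxifen gave concentration-response AC50 values.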

Test [12] in a line: Cellular Toxicity (caspase-3) BJ (AID 658). Particulars: BJ fibroblasts, luminescence, normalized: DMSO 0%, staurosporine 100%; series mostly up to 91.7 µM. A digest of the protocol: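 Plated BJ cells (1000/well) rested 5 hr, received compound for 16 hr at 37 °C, then Caspase-Glo 3/7 reagent for 1 hr at room temperature before luminescence reading.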
Test [13] in a line: Cellular Toxicity (caspase-3) MRC-5 (AID 659). Conditions: MRC-5 cells, luminescence, normalized: DMSO 0%, 10 µM staurosporine 100%; series mostly up to 91.7 µM. The method, boiled down: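 Apoptosis readout in MRC-5 cells: luciferase light generated after caspase 3/7 cleaves a peptide-aminoluciferin substrate, measured post 16 hr compound incubation at 37 °C.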
Test [14] can be described thus: Cellular Toxicity (caspase-3) Mesangial (AID 660).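 Also: cells exposed to compound for 16 h before the caspase read.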 Conditions: mesangial cells, normalized: DMSO 0%, 100 µM tamoxifen 100%; series mostly up to 91.7 µM. The method, boiled down:
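AC50 values come from Hill-equation fits of caspase 3/7 activation, measured as Caspase-Glo luminescence in human glomerular mesangial cells exposed to compound for 16 h at 37 °C; 100% set by 100 uM tamoxifen.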

A short description of test [15]: Cellular Toxicity (caspase-3) Hek293 (AID 664).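 Also: cells exposed to compound for 16 h at 37 °C before readout.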 Particulars: HEK293 caspase-3 activation, DMSO = 0%, 100 µM tamoxifen = 100%; series mostly up to 92.2 µM. The method, boiled down:
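Apoptosis readout: Caspase-Glo 3/7 signal in human HEK293 cells following 16-hour compound incubation. Responses scaled between DMSO baseline and 100 uM tamoxifen.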

The nature of test [16]: Cellular Toxicity (caspase-3) Renal Proximal Tubule (AID 667).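 Also: cells exposed to compound for 16 hours at 37 °C before detection.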 Particulars: renal proximal tubule cells, primary cells freshly taken from rat, solvent-only wells 0%, staurosporine 100%; series mostly up to 91.7 µM. A digest of the protocol:
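In qHTS format, rat primary proximal tubule cells seeded at 1000 per well are exposed to compounds for 16 hours at 37 °C. An increase in Caspase-Glo 3/7 luminescence indicates caspase activation.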

The nature of test [17]: qHTS Assay for Identification of Small Molecule Inducers of Hypoxia Response (AID 2120; active = well fitted curve in the direction sought with a large enough effect in the signal ratio, with a control signal flat, not every such curve was filed as active; the % refers to the signal ratio; also: 0% is about no effect). Conditions: hypoxia response reporter cells, beta-lactamase ratio readout; series mostly up to 104 µM. The method, boiled down:
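HRE-bla ME-180, 2500 cells/well, 0.5% dialyzed FBS medium; cpd titration, 17 h 37 degrees C; CCF4 2.5 h RT; Ex 405, Em 460/530 ratio -> %Activity, AC50.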

The nature of test [18]: qHTS assay for small molecule antagonists of retinoid X receptor alpha signaling (AID 588546).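 Also: cells stimulated with 9-cis-retinoic acid as agonist; % is scaled to controls: 0 for no effect and ±100 for the full control effect.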 Conditions: HEK293T RXRa-UAS-bla, beta-lactamase ratio, antagonist mode; measured here: W530 green channel, cytotoxicity proxy. The method, boiled down:
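Beta-lactamase reporter inhibition, read as CCF4 fluorescence ratio (ex 405, em 460/530 nm) after 2 h at RT. HEK293T UAS-bla cells, 2500/well, were stimulated with 9-cis-RA at 500 or 100 nM final alongside test compound for 18 h at 37 C.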

The target of test [19] is Peroxisome proliferator-activated receptor alpha (Homo sapiens) (UniProt Q07869). Put plainly: qHTS assay for small molecule agonists of the peroxisome proliferator-activated receptor alpha (PPARalpha) signaling pathway (AID 651778). Also: % of control where 0% means no effect. Conditions: PathHunter PPARalpha complementation, chemiluminescence, 6 h; max response: stronger effect = higher value. A digest of the protocol:
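Cells plated at 2,000/well and held overnight at 37 C, 5% CO2, then compound added by pin tool for 6 hr; after PathHunter detection reagent and 60 min at room temperature, chemiluminescence from enzyme complementation was read.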

For test [20], the target named is Mitogen-activated protein kinase 10 (Mus musculus) (UniProt Q61831). Put plainly: JNK3 AlphaScreen Assay (AID 530; active = well fitted curve in either direction with a large enough effect, not every such curve was filed as active;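 also: kinase came from lysate of stimulated human HepG2 cells; signal reports phosphorylation of biotinylated GST-cJun 1-79 at Ser73 with 10 µM ATP; % is scaled to controls: 0 for no effect and ±100 for the full control effect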). Particulars: JNK3 lysate, c-Jun phosphorylation; series mostly up to 57.1 µM. A digest of the protocol:
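Biotinylated GST-cJun(1-79) served as substrate for JNK3 in HepG2 lysates stimulated with IL-1beta and TNF-alpha. ATP was 10 uM final, pH 7.6. Ser73 phosphorylation was quantified by AlphaScreen (680 nm excitation).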
Background: Bead proximity is the source of the signal in Alpha formats.

Where “and” joins values, the source holds several entries; their conditions need not be identical. Equal values may be shown once. Inconclusive results are not listed. Calls of active or inactive are those of the source. Unless noted, calls follow the shape of the dose curve; as a rule, active = well fitted curve in the direction sought with a large enough effect; inconclusive = small, poorly fitted or top-dose-only effect, or another doubt; inactive = no such curve, though single readings can be large; an effect the other way counts as inactive or inconclusive.

Peroxisome proliferator-activated receptor alpha (Homo sapiens), sequence (Q07869 whole entry, looked up): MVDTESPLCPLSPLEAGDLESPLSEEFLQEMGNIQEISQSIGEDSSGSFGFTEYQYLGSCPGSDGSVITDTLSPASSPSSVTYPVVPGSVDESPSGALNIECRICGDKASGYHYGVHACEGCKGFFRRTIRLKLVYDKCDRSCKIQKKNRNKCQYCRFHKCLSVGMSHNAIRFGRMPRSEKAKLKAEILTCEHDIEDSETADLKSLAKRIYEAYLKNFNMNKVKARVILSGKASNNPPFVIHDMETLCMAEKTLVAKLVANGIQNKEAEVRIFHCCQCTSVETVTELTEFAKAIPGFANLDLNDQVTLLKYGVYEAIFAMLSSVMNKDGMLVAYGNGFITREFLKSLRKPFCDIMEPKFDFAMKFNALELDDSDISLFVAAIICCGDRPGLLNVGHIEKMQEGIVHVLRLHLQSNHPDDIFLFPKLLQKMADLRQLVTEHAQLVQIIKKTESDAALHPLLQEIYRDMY

As to `O=[N+]([O-])c1cccc(Cl)c1Cl`, the Potency in test [1], in [2], in test [3], in test [4], in test [5] and in [6] was > 92 µM (inactive) throughout. Further, the Potency result in [7] and in [8] was “inactive” each time. Also, the activity change, negative = cytotoxicity in test [9] was 4.81% (inactive). The call in [10], in [11], in [12], in test [13], in [14] and in test [15] was inactive. Further, the call in [16] and in test [17] was inactive. In addition, the max response in [18] was 3.16% and 3%; in test [19], -3.44% (inactive) and -1.57% (inactive).
Turning to `CC(=O)OC/C=C(\C)CCC=C(C)C`, the Potency in test [1], in test [2], in [3], in [4], in [5] and in [6] was > 92 µM (inactive) each time. For the same compound, the Potency entry in [20], in test [7] and in test [8] was “inactive” throughout. Besides, the activity change, negative = cytotoxicity in test [9] is 8.38% (inactive). In addition, the compound was called inactive in test [10], in test [11], in test [12], in test [13], in test [14] and in [15]. In addition, the compound was classed as inactive in test [16] and in test [17]. The max response in [18] is -3.71% and -6.77%; in [19], -5.73% (inactive) and -0.163% (inactive).
In the case of `Clc1cc(Cl)c(Cl)c(Cl)c1Cl`, the Potency in [1], in test [2], in test [3], in test [4], in [5] and in [6] was > 92 µM (inactive) throughout. Besides, the Potency entry in [20], in [7] and in test [8] was “inactive” throughout. The activity change, negative = cytotoxicity in test [9] was -0.0158% (inactive). For the same compound, the call in test [10], in test [11], in test [12], in test [13], in [14] and in test [15] was inactive. The compound was called inactive in test [16] and in test [17]. In addition, the max response in [18] is -5.69% and -1.37%; in [19], -5.3% (inactive) and -0.232% (inactive).
For `COc1cccc(Cn2c(=O)c(CCc3ccccc3)nc3cnc(N(C)C)nc32)c1`, in test [20], the Potency result is “inactive”.
As to `C=CC(=O)OCCOCCOCCOCCOC(=O)C=C`, the Potency is > 92 µM (inactive) in test [1]; 6.78 µM (active) and 12.4 µM (active) in test [2]; 24.8 µM (active) and 28.8 µM (active) in [3]; > 92 µM (inactive) in [4]; 41.6 µM (active) in test [5]; 10.9 µM (active) and 23.1 µM (active) in [6]. In addition, the Potency in test [7] is 2.51 µM (active) and 3.98 µM (active); in test [8], 20 µM (active). For the same compound, the activity change, negative = cytotoxicity in test [9] was -89.5% (active) and -83.9% (active). Also, the compound was called inactive in test [10], in test [11], in [12], in test [13], in test [14] and in [15]. The outcome in test [16] and in test [17] was inactive. The max response in test [19] is -0.0133% (inactive) and -3.95% (inactive).
Turning to `O=C(O)CC(C(=O)O)C(CC(=O)O)C(=O)O` (centres undefined), the Potency in test [1], in [2], in test [3], in [4], in [5] and in test [6] was > 92 µM (inactive) in each case. In addition, the Potency result in [20], in test [7] and in [8] was “inactive” throughout. Besides, the activity change, negative = cytotoxicity in test [9] was -11.1% (inactive). In addition, the call in test [10], in test [11], in [12], in test [13], in [14] and in test [15] was inactive. The call in [16] and in [17] was inactive. Besides, the max response in test [18] was 3.1% and -5.42%; in test [19], -1.2% (inactive) and -0.001% (inactive).
Turning to `COc1ccc(CNc2ncncc2-c2ccccc2OC)c(OC)c1`, the Potency result in [20] is “inactive”.
